# PubChem BioAssay AID1159580 (chemical genetic matrix, 2015)
# “And” between values parts separate entries of the source, which are not always exact repeats. Equal entries are not always repeated. In all, about 5,500 compounds went through this assay and about 2,000 (36%) were called active. Roughly 18% stayed inconclusive and do not appear here. No stated cut-off is given here; in the data, active means normalized growth mostly below about 0.91 (no sharp cut-off); inconclusive means no clear call, values can overlap the other calls; inactive means mostly above about 0.92. Some of the results follow. More than one record can exist for a structure, and the calls need not agree.
# Test: chemical genetic growth profiling, strain panel (AID 1159580);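 further: tested at 20 µM; growth read once vehicle control cultures reached saturation at 30 °C; 1 = growth at the plate median or of vehicle wells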
# Settings: growth OD
structure (smiles),measurement,setting,value
O=C(CCCN1CCC(O)(c2ccc(Cl)cc2)CC1)c1ccc(F)cc1,normalized growth,"S. cerevisiae deletion strains, locus YJR043C, strain POL32, stronger effect = lower value",0.93 (inactive)
same,normalized growth,"S. cerevisiae deletion strains, locus YJR066W, strain TOR1, stronger effect = lower value",0.939 (inactive)
same,normalized growth,"S. cerevisiae deletion strains, locus YJR075W, strain HOC1, stronger effect = lower value",0.819 (active)
same,normalized growth,"S. cerevisiae deletion strains, locus YKL009W, strain mrt4, stronger effect = lower value",0.963 (inactive)
same,normalized growth,"S. cerevisiae deletion strains, locus YKL068W, stronger effect = lower value",1.02 (inactive)
same,normalized growth,"S. cerevisiae deletion strains, locus YKL085W, strain MDH1 (second series), stronger effect = lower value",1.02 (inactive)
same,normalized growth,"S. cerevisiae deletion strains, locus YKL085W, strain MDH1, stronger effect = lower value",1.02 (inactive)
same,normalized growth,"S. cerevisiae deletion strains, locus YKL160W, strain elf1, stronger effect = lower value",0.904 (inactive)
same,normalized growth,"S. cerevisiae deletion strains, locus YKR001C, strain vps1, stronger effect = lower value",0.247 (active)
same,normalized growth,"S. cerevisiae deletion strains, locus YKR026C, strain gcn3, stronger effect = lower value",1.03 (inactive)
same,normalized growth,"S. cerevisiae deletion strains, locus YKR091W, strain srl3, stronger effect = lower value",1.03 (inactive)
same,normalized growth,"S. cerevisiae deletion strains, locus YLL001W, strain dnm1, stronger effect = lower value",0.958 (inactive)
same,normalized growth,"S. cerevisiae deletion strains, locus YLL026W, stronger effect = lower value",0.947 (inactive)
same,normalized growth,"S. cerevisiae deletion strains, locus YLL041C, strain sdh2, stronger effect = lower value",1.02 (inactive)
same,normalized growth,"S. cerevisiae deletion strains, locus YLR027C, strain aat2, stronger effect = lower value",0.911 (active)
same,normalized growth,"S. cerevisiae deletion strains, locus YLR039C, strain RIC1, stronger effect = lower value",1.39 [resistant] (active)
same,normalized growth,"S. cerevisiae deletion strains, locus YLR058C, strain SHM2, stronger effect = lower value",0.746 (active)
same,normalized growth,"S. cerevisiae deletion strains, locus YLR102C, strain apc9, stronger effect = lower value",1.02 (inactive)
same,normalized growth,"S. cerevisiae deletion strains, locus YLR113W, strain HOG1, stronger effect = lower value",1.03 (inactive)
same,normalized growth,"S. cerevisiae deletion strains, locus YLR221C, strain rsa3, stronger effect = lower value",0.923 (inactive)
same,normalized growth,"S. cerevisiae deletion strains, locus YLR258W, strain gsy2, stronger effect = lower value",0.938 (inactive)
same,normalized growth,"S. cerevisiae deletion strains, locus YLR262C, strain YPT6 (second series), stronger effect = lower value",0.893 (inactive)
same,normalized growth,"S. cerevisiae deletion strains, locus YLR262C, strain YPT6, stronger effect = lower value",1.37 (inactive)
same,normalized growth,"S. cerevisiae deletion strains, locus YLR268W, strain sec22, stronger effect = lower value",0.794 (active)
same,normalized growth,"S. cerevisiae deletion strains, locus YLR320W, strain mms22, stronger effect = lower value",0.49 (active)
same,normalized growth,"S. cerevisiae deletion strains, locus YLR330W, strain CHS5, stronger effect = lower value",0.849 (active)
same,normalized growth,"S. cerevisiae deletion strains, locus YLR342W, strain FKS1 (second series), stronger effect = lower value",0.726 (active)
same,normalized growth,"S. cerevisiae deletion strains, locus YLR342W, strain FKS1, stronger effect = lower value",1.01 (inactive)
same,normalized growth,"S. cerevisiae deletion strains, locus YLR357W, strain rsc2, stronger effect = lower value",1.19 [resistant] (active)
same,normalized growth,"S. cerevisiae deletion strains, locus YLR370C, strain arc18, stronger effect = lower value",0.965 (inactive)
same,normalized growth,"S. cerevisiae deletion strains, locus YLR371W, strain rom2, stronger effect = lower value",1 (inactive)
same,normalized growth,"S. cerevisiae deletion strains, locus YLR384C, strain iki3, stronger effect = lower value",0.999 (inactive)
same,normalized growth,"S. cerevisiae deletion strains, locus YLR418C, strain cdc73, stronger effect = lower value",0.496 (active)
same,normalized growth,"S. cerevisiae deletion strains, locus YML016C, strain PPZ1, stronger effect = lower value",0.915 (active)
same,normalized growth,"S. cerevisiae deletion strains, locus YML032C, strain rad52, stronger effect = lower value",0.82 (active)
same,normalized growth,"S. cerevisiae deletion strains, locus YML120C, strain ndi1, stronger effect = lower value",0.932 (inactive)
same,normalized growth,"S. cerevisiae deletion strains, locus YML124C, strain tub3, stronger effect = lower value",0.994 (inactive)
same,normalized growth,"S. cerevisiae deletion strains, locus YMR058W, strain fet3, stronger effect = lower value",0.821 (active)
same,normalized growth,"S. cerevisiae deletion strains, locus YMR078C, strain ctf18, stronger effect = lower value",1.01 (inactive)
same,normalized growth,"S. cerevisiae deletion strains, locus YMR125W, strain sto1, stronger effect = lower value",0.876 (active)
same,normalized growth,"S. cerevisiae deletion strains, locus YMR129W, stronger effect = lower value",1.03 (inactive)
same,normalized growth,"S. cerevisiae deletion strains, locus YMR205C, strain PFK2, stronger effect = lower value",0.949 (inactive)
same,normalized growth,"S. cerevisiae deletion strains, locus YMR223W, strain ubp8, stronger effect = lower value",0.8 (active)
same,normalized growth,"S. cerevisiae deletion strains, locus YMR231W, strain pep5, stronger effect = lower value",1.01 (inactive)
same,normalized growth,"S. cerevisiae deletion strains, locus YMR263W, strain SAP30, stronger effect = lower value",0.996 (inactive)
same,normalized growth,"S. cerevisiae deletion strains, locus YMR307W, strain GAS1, stronger effect = lower value",0.526 (active)
same,normalized growth,"S. cerevisiae deletion strains, locus YNL067W, strain RPL9B, stronger effect = lower value",0.844 (active)
same,normalized growth,"S. cerevisiae deletion strains, locus YNL071W, strain lat1, stronger effect = lower value",0.552 (active)
same,normalized growth,"S. cerevisiae deletion strains, locus YNL153C, strain GIM3, stronger effect = lower value",0.826 (active) and 0.893 (inactive)
same,normalized growth,"S. cerevisiae deletion strains, locus YNL175C, strain NOP13, stronger effect = lower value",0.664 (active)
same,normalized growth,"S. cerevisiae deletion strains, locus YNL183C, strain NPR1, stronger effect = lower value",0.971 (inactive)
same,normalized growth,"S. cerevisiae deletion strains, locus YNL197C, strain WHI3, stronger effect = lower value",0.997 (inactive)
same,normalized growth,"S. cerevisiae deletion strains, locus YNL209W, strain ssb2, stronger effect = lower value",0.933 (inactive)
same,normalized growth,"S. cerevisiae deletion strains, locus YNL224C, strain SQS1, stronger effect = lower value",1.04 (inactive)
same,normalized growth,"S. cerevisiae deletion strains, locus YNL233W, strain BNI4, stronger effect = lower value",0.751 (active)
same,normalized growth,"S. cerevisiae deletion strains, locus YNL248C, strain rpa49, stronger effect = lower value",0.818 (active)
same,normalized growth,"S. cerevisiae deletion strains, locus YNL250W, strain rad50, stronger effect = lower value",1 (inactive)
same,normalized growth,"S. cerevisiae deletion strains, locus YNL271C, strain bni1, stronger effect = lower value",1 (inactive)
same,normalized growth,"S. cerevisiae deletion strains, locus YNL298W, strain CLA4, stronger effect = lower value",1.02 (inactive)
same,normalized growth,"S. cerevisiae deletion strains, locus YNL307C, strain MCK1, stronger effect = lower value",0.815 (active)
same,normalized growth,"S. cerevisiae deletion strains, locus YNL322C, strain KRE1 (second series), stronger effect = lower value",1.11 [resistant] (active)
same,normalized growth,"S. cerevisiae deletion strains, locus YNL322C, strain KRE1, stronger effect = lower value",0.884 (active)
same,normalized growth,"S. cerevisiae deletion strains, locus YNR049C, strain mso1, stronger effect = lower value",1.04 (inactive)
same,normalized growth,"S. cerevisiae deletion strains, locus YNR052C, strain pop2, stronger effect = lower value",0.737 (active)
same,normalized growth,"S. cerevisiae deletion strains, locus YOL012C, strain htz1",1.18 (inactive)
same,normalized growth,"S. cerevisiae deletion strains, locus YOL147C, strain pex11, stronger effect = lower value",0.941 (inactive)
same,normalized growth,"S. cerevisiae deletion strains, locus YOR001W, strain rrp6, stronger effect = lower value",0.871 (active)
same,normalized growth,"S. cerevisiae deletion strains, locus YOR061W, strain CKA2, stronger effect = lower value",0.942 (inactive)
same,normalized growth,"S. cerevisiae deletion strains, locus YOR069W, strain VPS5, stronger effect = lower value",0.963 (inactive)
same,normalized growth,"S. cerevisiae deletion strains, locus YOR070C, strain gyp1, stronger effect = lower value",0.29 (active)
same,normalized growth,"S. cerevisiae deletion strains, locus YOR080W, strain dia2, stronger effect = lower value",0.969 (inactive)
same,normalized growth,"S. cerevisiae deletion strains, locus YOR083W, strain WHI5 (second series), stronger effect = lower value",0.977 (inactive)
same,normalized growth,"S. cerevisiae deletion strains, locus YOR083W, strain WHI5, stronger effect = lower value",0.944 (inactive)
same,normalized growth,"S. cerevisiae deletion strains, locus YOR106W, strain vam3, stronger effect = lower value",0.935 (inactive)
same,normalized growth,"S. cerevisiae deletion strains, locus YOR136W, strain idh2, stronger effect = lower value",0.98 (inactive)
same,normalized growth,"S. cerevisiae deletion strains, locus YOR144C, strain elg1, stronger effect = lower value",1 (inactive)
same,normalized growth,"S. cerevisiae deletion strains, locus YOR184W, strain ser1, stronger effect = lower value",0.847 (active)
same,normalized growth,"S. cerevisiae deletion strains, locus YOR231W, strain MKK1, stronger effect = lower value",0.991 (inactive)
same,normalized growth,"S. cerevisiae deletion strains, locus YOR265W, strain rbl2, stronger effect = lower value",0.974 (inactive)
same,normalized growth,"S. cerevisiae deletion strains, locus YOR270C, strain vph1, stronger effect = lower value",0.381 (active)
same,normalized growth,"S. cerevisiae deletion strains, locus YOR290C, strain snf2, stronger effect = lower value",0.843 (active)
same,normalized growth,"S. cerevisiae deletion strains, locus YOR316C, strain cot1, stronger effect = lower value",1.02 (inactive)
same,normalized growth,"S. cerevisiae deletion strains, locus YPL051W, strain arl3, stronger effect = lower value",0.789 (active)
same,normalized growth,"S. cerevisiae deletion strains, locus YPL078C, strain atp4, stronger effect = lower value",0.914 (inactive)
same,normalized growth,"S. cerevisiae deletion strains, locus YPL106C, strain sse1, stronger effect = lower value",1.17 [resistant] (active)
same,normalized growth,"S. cerevisiae deletion strains, locus YPL240C, strain hsp82, stronger effect = lower value",1 (inactive)
same,normalized growth,"S. cerevisiae deletion strains, locus YPL241C, strain CIN2, stronger effect = lower value",0.89 (active) and 0.969 (inactive)
same,normalized growth,"S. cerevisiae deletion strains, locus YPL256C, strain CLN2, stronger effect = lower value",0.99 (inactive)
same,normalized growth,"S. cerevisiae deletion strains, locus YPR119W, strain clb2, stronger effect = lower value",1.04 (inactive)
same,normalized growth,"S. cerevisiae deletion strains, locus YPR141C, strain kar3, stronger effect = lower value",1.04 (inactive)
same,normalized growth,"S. cerevisiae deletion strains, locus YPR163C, strain tif3, stronger effect = lower value",0.575 (active)
same,normalized growth,"S. cerevisiae deletion strains, locus YPR167C, strain met16, stronger effect = lower value",0.942 (inactive)
same,normalized growth,"S. cerevisiae deletion strains, strain wtn01, stronger effect = lower value",0.776 (active)
same,normalized growth,"S. cerevisiae strains, strain wild type, stronger effect = lower value",0.833 (active)
